# SW480 rereplic: induces DNA re-replication in SW480 colon adenocarcinoma cells | SW480 DNA re-replication, Hoechst DNA content imaging, 48 h | Potency, µM (doses to about 46.1 µM), without a hit: at the top dose re-replication activation, hits mostly activators | AID 624297 | 340,000 tested, 1.8% active; further: % of control where 0% means no effect; nearly all actives have a fitted effect of over 55% in size
#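 Readout is total intensity of Hoechst-stained nuclei, excited at 405 nm and collected at 500-530 nm. Compound treatment lasted 48 hr at 37 C in 5% CO2 before staining.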
# HT1080NT lethal: kills 2HG-producing HT-1080-NT fibrosarcoma cells; HT-1080-NT fibrosarcoma viability, CellTiter-Glo ATP luminescence, 48 h; Potency, µM (top dose mostly 46.1 µM), inactives show at the highest dose activity, negative = less viability, actives largely listed as cytotoxic; 360,000 tested, 1.6% active; AID 686970;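 further: NT is the 2HG producing partner of a matched IDH1 knockdown line; 0% = DMSO-treated cells and -100% = media-only wells without cells; nearly all actives have a fitted effect of over 55% in size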
#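 750 cells/well, RPMI + 5% FBS; 2 h settle, compound pin-transfer, 48 h at 37 degrees C. CellTiter-Glo 10 min RT, luminescence. Normalized to DMSO and media-only wells.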
# KB-V1 cytotox: KB-V1 MDR subline cytotoxicity | KB-V1 MDR cells viability, CellTiter-Glo, 72 h | Potency, µM (top dose mostly 46.1 µM), most hits filed as cytotoxic | 400,000 tested, 3.4% active; further: on the % scale 0 is the no-effect control and ±100 the full control effect; nearly all actives have a fitted effect of over 60% in size
#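 qHTS viability screen in drug-selected KB-V1 MDR cells: 72 h compound treatment at 37 degrees C, ATP luminescence end point.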
# HT1080 IDH1KD tx: kills HT-1080 cells with IDH1 knockdown; HT-1080 IDH1 knockdown viability, ATP luminescence, 48 h; Potency, µM (titrated, usually from 46.1 µM), without a hit: at the highest dose activity, negative = toxicity, actives largely listed as cytotoxic; 360,000 tested, 2% active;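 further: 0% = DMSO wells and -100% = cell-free medium wells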
#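 Luminescent ATP read-out (CellTiter-Glo, 10 min at room temperature) after 48 h compound exposure at 37 °C gave viability of IDH1-knockdown HT-1080 cells. Activity was normalised to DMSO and cell-free wells, then fitted as concentration-response curves.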
# KB-3-1 tox: kills parental KB-3-1 adenocarcinoma cells; Potency, µM (titrated, usually from 46.1 µM), most hits filed as cytotoxic; AID 1347075; 400,000 tested, 1.4% active; KB-3-1 viability, CellTiter-Glo ATP luminescence, 72 h; further: on the % scale 0 is the no-effect control and ±100 the full control effect; nearly all actives have a fitted effect of over 60% in size
#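 Screening of KB-3-1 cells (DMEM, 10% FBS, phenol-red free) ran from lowest to highest compound concentration; after 72 h at 37 °C viability was read luminescently and curves fitted.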
# MCF10A rerep: induces DNA re-replication in MCF 10a normal breast cells. MCF 10A DNA re-replication, Hoechst nuclear intensity, 48 h. Potency, µM (titrated, usually from 46.1 µM), for the others: at the highest dose activity, positive = re-replication, usual class: activators. 350,000 tested, 2.9% active. AID 624296; further: % of control where 0% means no effect; nearly all actives have a fitted effect of over 50% in size
# * hit, by the source's call; i = inactive; ? = inconclusive; · = no result given; ! = not active in a repeat; [ ] = another dose, or the depositor's remark. Most compounds without a hit are left out; they make up all but 7.9% or so of the library. The call rests on the fitted dose curve; in most records, active means well fitted curve in the direction sought with a large enough effect; inconclusive means small, poorly fitted or top-dose-only effect, or another doubt; inactive means no such curve, though single readings can be large; an effect the other way counts as inactive or inconclusive. Potency means the concentration at half of the fitted maximal effect.
SMILES,SW480 rereplic,HT1080NT lethal,KB-V1 cytotox,HT1080 IDH1KD tx,KB-3-1 tox,MCF10A rerep
CN(C)c1ccc(C(CNS(=O)(=O)c2ccc(Cl)cc2)N2CCOCC2)cc1 (stereo not given),·,·,i,·,i,·
CCOC(=O)CN(C(=O)Cn1nnc(-c2ccc(C)cc2)n1)C(CC)C(=O)NC1CCCC1 (stereo not given),0.9%,-18.5%,4.11µM*,-21.7%,i,0.5%
CC(C)NC(=O)NC(=O)COc1ccc(Br)cc1Br,12.1%,-3.7%,?,-9.3%,i,23.1µM*
CCCn1c(SCC(=O)Nc2nnc(C(C)C)s2)nc2c1c(=O)n(C)c(=O)n2C,-10.8%,18.7%,?,7.8%,13µM*,3.1%
Cc1cc(C)c2nc(N3C(=O)C(O)=C(C(=O)c4ccco4)C3c3ccco3)sc2c1 (stereo not given),16.4µM*,?,i,?,i,18.4µM*
Cc1ccc(OCC(=O)N/N=C\c2c(C)n(C)c3ccccc23)c([N+](=O)[O-])c1,14.6µM*,-29.2%,?,?,?,?
COc1ccc(CNC(C)CCc2ccccc2)cc1 (stereo not given),-2.1%,-17.5%,i,-17.9%,i,-1.8%
CC1CC(C)C(=NNC(N)=O)C(C(O)CC2CCC(=O)NC2=O)C1 (stereo not given),-0.9%,-2.8%,?,?,11.6µM*,?
CCOC(=O)Cc1c(C)c2ccc(N(CC)CC)cc2oc1=O,14.6µM*,?,?,-2.0%,i,18.4µM*
N#C/C(=C\c1cn(Cc2cccc(F)c2)c2ccccc12)C(=O)NCc1ccco1,·,-20.2%,i,?,i,13µM*
OC[C@@H]1[C@@H](c2ccccc2)C(c2ccc(F)cc2)=NN1c1ccccc1,20.6µM*,?,i,?,?,?
COc1ccccc1N1CCN(C2CCN(C(=O)c3cccc(F)c3)CC2)CC1,-2.1%,6.8%,16.4µM*,-0.8%,i,12.0%
Cc1ccc(NC(=S)N=Nc2c(O)n(C)c3ccc(S(=O)(=O)N4CCOCC4)cc23)cc1,8.8%,-3.4%,i,?,?,?
O=C(Cc1cccc2ccccc12)N/N=C/c1ccncc1,-7.1%,-2.5%,?,4.1%,i,-0.1%
CCOc1ccc(-c2csc(/C(C#N)=C\c3ccc(O)c([N+](=O)[O-])c3)n2)cc1,?,14.6µM*,5.17µM*,?,20.6µM*,?
CC1CCN(C(=S)Nc2ccc(F)cc2)CC1,-4.4%,-26.3%,?,-43.7%,?,?
COc1ccc(NC(c2nnc(-c3ccccc3)o2)c2ccccc2F)cc1Cl (stereo not given),·,·,i,·,i,·
Cc1cc(CN2CCCC(C(=O)Nc3cccc(-n4cccn4)c3)C2)cc(C)c1O (stereo not given),-9.2%,-25.0%,i,?,i,13.9%
CCc1nnc(NC(=O)c2nc(S(=O)(=O)Cc3ccc(C)cc3)ncc2Cl)s1,93.4%,18.4µM*,?,14.6µM*,16.4µM*!,1.3µM*
COc1ccc(/C=N/Nc2cn[nH]c(=O)c2Cl)cc1,0.3%,14.2%,?,20.2%,7.31µM*,?
CCCCc1ccc(NC(=O)Nc2cc(C)nn2C)cc1,4.5%,?,i,?,6.51µM*,?
O=C(c1cccc(S(=O)(=O)N2CCOCC2)c1)N1CCN(c2ccccc2)CC1,-4.5%,5.6%,18.4µM*,11.2%,i,-1.1%
CCS(=O)(=O)c1nc(S(=O)(=O)c2ccc(C)cc2)c(N2CCN(CCO)CC2)s1,1.4%,15.0%,i,0.2%,i,-0.2%
CC1CCCN(CCCOc2ccc(Br)cc2Cl)C1 (stereo not given),?,16.4µM*,?,20.6µM*,i,?
COc1cccc(/C=N/NC(=O)CC(=O)NCCc2ccccc2)c1OC,-35.8%,23.7%,i,23.6%,i,8.0%
SMILES,SW480 rereplic,HT1080NT lethal,KB-V1 cytotox,HT1080 IDH1KD tx,KB-3-1 tox,MCF10A rerep
COc1ccc(NC(=O)[C@H](COCc2ccccc2)NC(=O)OC(C)(C)C)cc1,10.2%,1.5%,5.17µM*,-1.6%,i,4.9%
O=C1CN(S(=O)(=O)c2ccc(Cl)cc2)CC(=O)N1CCc1ccccc1,-1.6%,3.2%,i,0.9%,i,2.4%
CCC(C)[C@H](NC(=O)Nc1ccc2c(c1)OCCO2)C(=O)O (stereo not given in full),18.4µM*,-7.4%,i,5.0%,i,?
CCOCCCNC(=S)N1CCCN(c2nc3c(C)c(C)ccc3cc2C#N)CC1,?,-16.4%,i,-11.5%,i,2.4%
CC(OC(=O)c1ccccc1CCc1ccccc1)C(N)=O (stereo not given),6.6%,-4.2%,i,-0.4%,i,0.8%
O=C1C=C(Nc2ccccc2C(=O)O)c2ccccc2C1=O,35.6%,?,i,18.4µM*,i,29.7%
CC(C(=O)Nc1cc(C(F)(F)F)ccc1Cl)n1nnc2sc3c(c2c1=O)CCCC3 (stereo not given),·,·,i,·,i,·
O=C(Nc1ccc(O)c(-c2nc3ccccc3o2)c1)c1cccs1,·,·,i,·,i,·
CCCCCCCCCCS(=O)(=O)N/N=C/c1ccccc1OC,-1.5%,?,i,?,i,18.4µM*
Cc1cccc(NC(=O)Cn2nnc3sc4c(c3c2=O)CC(C)(C)OC4)c1,0.0%,3.0%,i,0.2%,i,4.0%
CC1(C)CC(=O)C2=C(C1)OC(N)=C(C#N)C2c1ccc(OC(=O)N2CCOCC2)cc1 (stereo not given),-11.7%,10.8%,i,11.9%,i,4.0%
O=C(c1c(F)cccc1F)N(Cc1ccccn1)C1CCCC1,-4.9%,-1.5%,20.6µM*,?,i,-5.6%
NC(=S)NN=C1c2ccccc2-c2c(F)c(F)c(F)c(F)c21,14.6µM*,-17.4%,?,?,?,6.51µM*
COc1cc(CNCCCN2CCOCC2)c(Br)cc1OCC(=O)Nc1ccccc1C,?,-25.4%,i,-18.9%,i,14.6µM*
Cc1cc(C)cc(NS(=O)(=O)CCCS(=O)(=O)Nc2cc(C)cc(C)c2)c1,5.0%,?,i,20.6µM*,i,?
CC(C)(C)NS(=O)(=O)c1ccc(CCC(=O)Nc2cc(Cl)ccc2Oc2ccccc2)cc1,-3.7%,-4.8%,i,-13.7%,i,-10.9%

# Screening data deposited in PubChem BioAssay by National Center for Advancing Translational Sciences (NCATS).
